Reference: PubChem BioAssay (NCI)
Compounds without any hit were thinned out: in the full panel of roughly 83,000, 20% have a hit.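 Note: values are percent growth. 100 is the growth of untreated cells, values between 100 and 0 indicate rising inhibition; between -100 and 0 indicates cell death.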 Values without a mark were called inactive. Calls of active or inactive are those of the source. How the source made its calls: active means growth percent below 10; inactive means the rest.

System: SK-MEL-2 melanoma
Assay: NCI-60 one-dose screen, 48 h (100 = growth as untreated, 0 = no growth, -100 = all killed)
Conditions: 10 µM unless noted

SMILES	growth
Fc1ccc(-c2cc3nc(C(Cl)Cl)nc(-c4ccccc4)n3n2)cc1	53.5%
O=C(c1ccc(Cl)cc1)C1[C@H](c2ccc(Cl)cc2)[C@@H](c2ccccc2)NC12C(=O)Nc1ccc(Br)cc12 (stereo partly drawn)	38.7%
COc1ccccc1C(=O)CSc1nc(Nc2ccc(S(N)(=O)=O)cc2)c2ccccc2n1	98.1%
CC(C)(C)Nc1nc2c(OCCc3ccccc3)cccn2c1-c1ccccc1Cl	-76.2% (active)
CNC(=O)c1cc(-c2ccc(NC(=O)Nc3ccc(N4CCOCC4)c(C(F)(F)F)c3)cc2)nc2cccnc12	67.8%
CS(=O)(=O)c1ccc(-n2cc(/C=C/C(=O)c3ccc(NC(=O)CO[N+](=O)[O-])cc3)c(-c3ccc(Cl)cc3)n2)cc1	94.9%
Cc1[nH]nc2ncc(C#Cc3cncc(C(=O)Nc4ccc(CN5CCN(C)CC5)c(C(F)(F)F)c4)c3)cc12	-44.6% (active)
CCN1C(=S)N(CC)C2C1N=C(SC)N2/N=C/C=C/c1ccccc1[N+](=O)[O-] (stereo not drawn)	123%
C/C(=C(/c1ccc(Cl)cc1)c1ccc(OCCN)cc1)c1ccc(C)cc1	112%
O=[N+]([O-])c1ccc(O)c2ncccc12	78.3%
Cc1cc(=O)oc2cc(OCCCOc3ccc(/C=C/C(=O)Nc4ccc(Cl)cc4)cc3)ccc12	80.4%
Cc1ccc(-c2nc(C(Cl)Cl)nc3cc(-c4ccccc4)nn23)cc1	88.8%
Nc1cc(-c2c[nH]c3ccc(F)cc23)nc2cc(-c3c[nH]c4ccc(F)cc34)nn12	116%
COc1cccc(N2CCN(c3ncnc4c3[nH]c3ccc(F)cc34)C[C@@H]2C)c1	-94.9% (active)
Cc1ccc(/C=C/c2nn3c(-c4ccco4)nnc3s2)cc1C	128%
CCN1C(=S)N(CC)C2C1NN=C1SC(c3ccccc3)=CC(=O)N12 (stereo not drawn)	98.2%
CC(C)NC(=O)c1cc(-c2ccc(NC(=O)Nc3ccc(N4CCOCC4)c(C(F)(F)F)c3)cc2)nc2cccnc12	75.5%
Cn1cc(-c2cc(N)n3nc(-c4cn(C)c5ccc(Cl)cc45)cc3n2)c2cc(Cl)ccc21	121%
NS(=O)(=O)c1cccc(Nc2nc(SCC(=O)c3ccc(Cl)cc3)nc3ccccc23)c1	77.3%

SMILES	growth
Cc1sc2c(c1C)c(=O)nc1c(-c3nc(-c4ccc(F)cc4)no3)n[nH]n12	113%
CN1C(=O)N(c2ccccc2)C2N=C(N/N=C/c3ccccc3)SC21 (stereo not drawn)	-3.76% (active)
O=C1C2=C(C(=O)c3c(O)cccc31)C(c1ccco1)c1sc(=O)[nH]c1S2 (stereo not drawn)	-7.37% (active)
N[C@@H](Cc1cn(-c2c3ccccc3nc3ccccc23)nn1)C(=O)O	130%
Cc1sc2nc(NCc3ccccc3Cl)[nH]c(=O)c2c1C	106%
COc1ccccc1/C=C/C=N/NC1=NC2C(S1)N(C)C(=O)N2C (stereo not drawn)	23.9%
CC(=O)Nc1cc(F)cc(-c2ccc3[nH]cc(-c4ccccc4)c3n2)c1	-17.5% (active)
O=C(CSc1nc2sc3c(c2c(=O)n1-c1ccc(Cl)cc1)CCCC3)N/N=C/c1ccc(F)cc1	136%
Cc1ccccc1NC(=O)/C=C/c1ccc(OCCOc2ccc3c(C)cc(=O)oc3c2)cc1	103%
CCN(CC)c1ccc(C=O)c(OCc2cn(CC(=O)Nc3ccc(Cl)cc3)nn2)c1	89.7%
CC(C)(C)OC(=O)N1C(=O)c2c(c3c4ccccc4[nH]c3c3ccc4ccccc4c23)C1=O	42.7%
O=C(CSc1nc2sc3c(c2c(=O)n1-c1ccc(Cl)cc1)CCCC3)NNC(=O)Nc1cccc(C(F)(F)F)c1	-8.08% (active)
CC(=O)Oc1ccccc1C(=O)Nc1cc(C(C)C)ccc1C	-22.9% (active)
N#Cc1c(-c2ccc(Cl)cc2)nc(SCc2ccc(F)cc2)nc1N1CCNCC1	111%
COc1ccc(NC(=O)c2sc3nc(-c4cnccn4)cc(-c4cccs4)c3c2N)cc1	86.6%
CNC(=O)c1cc(-c2ccc(NC(=O)Nc3ccc(N4CCN(C)CC4)c(C(F)(F)F)c3)cc2)nc2cccnc12	-80.7% (active)
O=C(CSc1nccc(=O)[nH]1)Nc1ccc(-c2nc3ccccc3[nH]2)cc1	107%
O=C1c2c(c3c4cccnc4[nH]c3c3ccc4ccccc4c23)C(=O)N1CCO	138%
CN1CCN(Cc2ccc(NC(=O)c3cncc(C#Cc4cnc5ccc(N6CCSCC6)nn45)c3)cc2C(F)(F)F)CC1	-89.1% (active)
